# A number with no mark means an inactive call. The source made the active and inactive calls. Calls come from the whole dose curve; as a rule, active = well fitted inhibition curve with a large enough effect; inconclusive = small, poorly fitted or top-dose-only effect; inactive = flat fitted curve, though single readings scatter.
# Biological target: Luciferin 4-monooxygenase (Photinus pyralis) (UniProt P08659)
# Assay: Primary firefly luciferase (FLuc) qHTS assay for identification of artifact compounds. (AID 1845220); note: nearly all actives have a fitted effect of over 60% in size
# Details: purified firefly luciferase, luminescence, 5 min; series mostly up to 54.1 µM; activity change, negative = inhibition: at the top concentration
# Excerpt: PI: Alexander Tropsha Ph.D.
# UNC Eshelman School of Pharmacy
# University of North Carolina, Chapel Hill, North Carolina
# Hits from high-throughput screening (HTS) of chemical libraries are often false positives due to their interference with the assay detection technology. In response to this problem, we generated the largest publicly available library of chemical liabilities and developed a free webtool to predict HTS artifacts, both of which are described herein. More specifically, we generated, curated, and integrated HTS datasets for thiol reactivity, redox activity, and luciferase (firefly and nano) activity. Using these curated datasets, we developed and validated several Quantitative Structure-Interference Relationship (QSIR) models to predict nuisance behavior. […] These models were employed for virtual profiling of the National Center for Advancing Translational Science's (NCATS) in-house library, and 256 compounds for each assay were selected for the experimental validation of nuisance behavior. The BA for these external predictions ranged from 58 to 78% for compounds within the applicability domains of the models. […] The models developed in this study, along with aggregation models previously developed by our group (SCAM Detective) were implemented in "Liability Predictor," an online tool which may be used as part of chemical library design or for triaging HTS hits. Both the models and the curated datasets are publicly available at https://liability.mml.unc.edu/.
# SEQUENCE No. (e.g., 1, 2, 3, etc.); […] (e.g., Cells, Incubation, Reagent, etc.); VALUE; DESCRIPTION.
# 1; Reagent; 3 uL; Luciferase substrate mixture.
# 2; Compounds and control; 16 nL; Kalypsis pin tool (Wako USA) equipped with a 1536-well pin head.
# 4; Reagent; 1 uL; Luciferase enzyme.
# 6; Detection; Luminescence, ViewLux microplate reader.
# NOTES (numbers refer to Sequence numbers above)
# 1. 3 uL of luciferase substrate mixture containing D-luciferin and ATP (final concentrations of 10 uM and 10 uM, respectively) in assay buffer (10 mM Mg-acetate, 0.01% Tween-20, 0.05% bovine serum albumin, 50 mM Tris acetate, pH 7.6) was dispensed into all wells of a 1536-well assay plate (solid-bottom white plate; Greiner Bio One, Monroe, NC).
# 2. A Wako Pin-tool (Wako Automation, Richmond, VA) was used to transfer 16 nL of compounds (consisting of 7-plates in qHTS format, final concentration range 18.3 nM to 114 uM) or control PTC124 (final concentration range 1.22 nM to 40 uM).
# 3. 15 min. incubation at room temperature protected from light.
# 4. 1 uL of luciferase enzyme (final concentration 10 nM, Photinus pyralis luciferase) or buffer was dispensed for a final assay volume of 4 uL.
# 5. Plates were centrifuged (121xg, 15 seconds) and incubated for 5 minutes.
# 6. Samples were read for luminescence on a ViewLux CCD imager (PerkinElmer). Data were normalized to no-enzyme (0% activity) and no-inhibitor (DMSO; 100%) controls and the resulting percent inhibition data were fitted to a 4-parameter Hill equation using NCATS in-house software.
Structure (SMILES),"activity change, negative = inhibition",Potency,outcome
CC(C)CC1(C(=O)OCc2ccc(O[C@@H]3O[C@H](CO)[C@@H](O)[C@H](O)[C@H]3O)cc2)CC(=O)OC(C(=O)O)CC(=O)OCC2OC(O1)C(OC(=O)/C=C/c1ccc(O)cc1)C(O)C2O (stereo not given in full),3.35% [at 11.6 µM],–,–
C=CCc1ccc(O[C@@H]2O[C@H](CO[C@@H]3O[C@H](CO)[C@@H](O)[C@H](O)[C@H]3O)[C@@H](O)[C@H](O)[C@H]2O)c(O)c1,0.188% [at 25.7 µM],–,–
Cc1c(-c2ccnn2C)cc(C(=O)NCc2ccc(S(C)(=O)=O)cn2)c(=O)n1-c1cccc(C(F)(F)F)c1,–,inactive,–
CC(=O)OC1C(O)C(C)=C(CCC(C)CC(=O)O)C2(C)CCCC(C)(C)C12 (stereo not given),0.814%,–,–
CCCOc1ccn2c(C(C)=O)cc(-c3ccccc3S(C)(=O)=O)c2c1,4.92%,–,–
c1ccc(C(OC2CCN(CCCc3nn[nH]n3)CC2)c2ccccc2)cc1,-2.12%,–,–
CC1CC(O)C2(C)C(C(=O)O)=CCCC2C1(C)CCc1ccoc1 (stereo not given),–,–,inactive
CC(C)(O)C1CCC2(C)C3C(O)C4C(C13)C42CO (stereo not given),3.18%,–,–
C=C(C)[C@@H]1CC[C@](C)(O)[C@@H](OC(=O)c2ccccc2)C1,2.99%,–,–
COC(=O)c1cc(CN2CCN(C(=N)N)CC2)cc(C(=O)N2CCN(C(=O)c3ccc(C(=N)N)cc3)CC2)c1,3.33%,–,–
C=C1C2=CC(O)C(C)C1(C)CC/C(C)=C/CCC1(C)OC1C2=O (stereo not given),4.2%,–,–
CC1(C)CC(=O)N(CCCCN2CCN(c3ncccn3)CC2)C(=O)C1,4.03%,–,–
Nc1ccn([C@@H]2C(F)=C(CO)[C@@H](O)[C@H]2O)c(=O)n1,–,–,inactive
C=CC1(C)CC2=CCC3C(C)(C(=O)O)CCCC3(C)C2CC1OC(C)=O (stereo not given),–,–,inactive
CCCCCCc1cccc(NC(=O)[C@H](N)CCP(=O)(O)O)c1,2.4% [at 11.6 µM],–,–
CC(O)C(O)/C=C/C=C/C(=O)O[C@@H]1C=C2COC(=O)[C@]2(O)[C@@]2(C)CCCC(C)(C)C12 (stereo not given in full),1.34% [at 25.7 µM],–,–
CC(=O)OC[C@@]12[C@@H](OC(C)=O)C[C@@H](C)[C@](C)([C@@H]3C[C@H]4C=CO[C@H]4O3)[C@H]1CCC[C@]21CO1,–,–,inactive [at 25.7 µM]
CCOc1c2c(c(OCC)c3ccccc13)C(=O)N(c1ccc(CC(=O)NS(=O)(=O)c3ccccc3)cc1)C2,–,–,inactive
COc1cc(/C=C/C(=O)OC2CC(C)=C(C(=O)O)/C2=C/CO[C@@H]2O[C@H](CO)[C@@H](O)[C@H](O)[C@H]2O)ccc1O (stereo not given in full),–,–,inactive [at 25.7 µM]
CC(=O)O[C@H]1[C@H](C)[C@@H](O)[C@H]2[C@@H]1C=C(C(=O)O)[C@H]1C[C@@H]3[C@H]([C@H]21)[C@H]1C(=O)O[C@@H]2CC[C@@]3(C)O[C@]1(O)[C@@H]2C,-0.498% [at 25.7 µM],–,–

Structure (SMILES),"activity change, negative = inhibition",Potency,outcome
COC(=O)C1=CO[C@@H](O[C@@H]2O[C@H](CO)[C@@H](O)[C@H](O)[C@H]2O)[C@@H]2[C@@](C)(O)[C@@H](O)C[C@]12O,3.98% [at 25.7 µM],–,–
CC1=CC2(O)/C=C/C(C)(O)CC(O)/C=C/C(=O)OC23C(=O)NC(CC(C)C)C3C1C (stereo not given),-2.34% [at 25.7 µM],–,–
Clc1ccc(CN[C@H]2CCN(c3ncc(Br)cn3)C2)c(Cl)c1,–,–,inactive
CC1(C)C(O)CCC2(C)C1C(O)C=C1COC(=O)C12O (stereo not given),–,–,inactive
C=C1C(OC(C)=O)C(=O)C2C(C)(C)C(OC(C)=O)CCC2(C)C1CC(OC(C)=O)/C(C)=C/COC(C)=O (stereo not given),–,–,inactive [at 25.7 µM]
N#CC1C(=O)Nc2scc(-c3ccc(-c4ccccc4O)cc3)c2C1=O (stereo not given),-5.2%,–,–
CC1(C(=O)O)CCCC2(C)C1CCC13CC(CCC21)C1(CO)OC31 (stereo not given),–,–,inactive
C=CC(C)(C)C12CC3C(=O)NC(Cc4cnc[nH]4)C(=O)N3C1Nc1ccccc12 (stereo not given),3.44%,–,–
CC1CCC2(O1)C(C)(C)CC(O[C@@H]1O[C@H](CO[C@@H]3OC[C@](O)(CO)[C@H]3O)[C@@H](O)[C@H](O)[C@H]1O)CC2(C)O (stereo not given in full),4.26% [at 25.7 µM],–,–
CC1(C)CCC[C@@]2(C)[C@H]1[C@H](O)C=C1COC(=O)[C@@]12O,4.19%,–,–
C/C=C1\[C@H](O[C@@H]2O[C@H](CO)[C@@H](O)[C@H](O)[C@H]2O)OC=C(C(=O)OC)[C@H]1CC(=O)OC,1.81% [at 25.7 µM],–,–
C[C@@H]1CC[C@H]2C(C)(C)[C@H](O)[C@H](O)C[C@]2(C)[C@@]12Cc1c(O)cc3c(c1O2)CNC3=O,4.2%,–,–
C[C@]12CCC(=O)C=C1[C@@H](O)C[C@@H]1[C@@H]2[C@@H](O)C[C@@]2(C)[C@H]1CC[C@]2(O)C(=O)CO,–,–,inactive
COc1ccc(C)c2sc(NC(=O)c3ccncc3)nc12,-21.5%,–,–
CNC(=O)c1ccc2cc([C@@]3(O)CCn4cncc43)ccc2c1,–,–,inactive
CC1(C)CC2C(C1)C1(C)CCC13OC3(CO)C2O (stereo not given),–,–,inactive
NC(Cc1c[nH]c2ccccc12)C(=O)NC(CCC(=O)O)C(=O)O (stereo not given),-8.51%,–,–
O=C(O)c1cc(O[C@@H]2O[C@H](CO[C@@H]3OC[C@@H](O)[C@H](O)[C@H]3O)[C@@H](O)[C@H](O)[C@H]2O)c2ccccc2c1O,1.44% [at 25.7 µM],–,–
CC1(C)CCC(C)(C)c2cc([C@@H](O)C(=O)Nc3ccc(C(=O)O)cc3F)ccc21,–,–,inactive
CC1CCC2(C)C(CC(O)C(O)C23CO3)C1(C)CCC1=CC(O)OC1=O (stereo not given),-6.12%,–,–

# Source: PubChem BioAssay (NCATS)
